# Only a selection was taken, and the strongest signals are over-represented in it overall.
# B1: CCL1 (Coprinopsis cinerea) (protein)
# chain: MDTQAKPPAGRYVIYNRVLSPNGEKLALTYPGYQREALTLTPLHHSANQIWILNNWDATTSSLTPETARNTQVGWGSGNVPIVLPPGNYVWTLASSAGGYIIQDGGKTVYWNAGEAVANTKVSIGGDNGLQARWIFERV
# Columns and labels:
# Assay in all cases: glycan array binding signal (z-score within array); higher = stronger binding
# Conditions in all cases: glycan notation: IUPAC condensed, linker removed
# [1] = molecular target: Fuc(a1-2)Gal(b1-3)GlcNAc6S
# Outline: (§1)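 Glycan array data came from 3228 arrays in the Consortium for Functional Glycomics database, and only arrays with an available protein sequence were kept. Glycan names were put into IUPAC-condensed notation, and columns mapping to the same glycan were averaged. The binding signal is a within-array Z-score, averaged across arrays of one protein sequence run at different concentrations or buffers and across linkers. A negative Z-score can be read as non-binding.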
# [2] = molecular target: Fuc(a1-2)Gal(b1-3)[Fuc(a1-4)]GlcNAc(b1-2)Man(a1-3)[Fuc(a1-2)Gal(b1-3)[Fuc(a1-4)]GlcNAc(b1-2)Man(a1-6)]Man(b1-4)GlcNAc(b1-4)GlcNAc
# Outline: as §1
# [3] = molecular target: Fuc(a1-2)Gal(b1-3)[Fuc(a1-4)]GlcNAc(b1-2)Man(a1-6)[Fuc(a1-2)Gal(b1-3)[Fuc(a1-4)]GlcNAc(b1-2)Man(a1-3)]Man(b1-4)GlcNAc(b1-4)[Fuc(a1-6)]GlcNAc
# Outline: as §1
# [4] = molecular target: Fuc(a1-2)Gal(b1-3)[Fuc(a1-4)]GlcNAc(b1-3)[Gal(b1-4)GlcNAc(b1-6)]Gal(b1-4)Glc
# Outline: as §1
# Fuc(a1-2)Gal(b1-4)Glc = molecular target: Fuc(a1-2)Gal(b1-4)Glc
# Outline: as §1
# [5] = molecular target: Fuc(a1-2)Gal(b1-4)GlcNAc(b1-3)[Fuc(a1-2)Gal(b1-4)GlcNAc(b1-6)]GalNAc
# Outline: as §1
# [6] = molecular target: Fuc(a1-2)Gal(b1-4)[Fuc(a1-3)]GlcNAc(b1-3)[Neu5Ac(a2-6)Gal(b1-4)GlcNAc(b1-6)]Gal(b1-4)Glc
# Outline: as §1
# [7] = molecular target: Fuc(a1-2)Gal6S(b1-4)Glc6S
# Outline: as §1
# [8] = molecular target: Fuc(a1-2)[Gal(a1-3)]Gal(b1-3)GlcNAc(b1-2)Man(a1-3)[Fuc(a1-2)[Gal(a1-3)]Gal(b1-3)GlcNAc(b1-2)Man(a1-6)]Man(b1-4)GlcNAc(b1-4)GlcNAc
# Outline: as §1
# [9] = molecular target: Fuc(a1-2)[Gal(a1-3)]Gal(b1-4)[Fuc(a1-3)]GlcNAc
# Outline: as §1
# [10] = molecular target: Fuc(a1-2)[GalNAc(a1-3)]Gal(b1-4)GlcNAc(b1-3)Gal(b1-4)GlcNAc
# Outline: as §1
# [11] = molecular target: Fuc(a1-3)[Gal(b1-4)]GlcNAc(b1-2)Man(a1-3)[Fuc(a1-3)[Gal(b1-4)]GlcNAc(b1-2)Man(a1-6)]Man(b1-4)GlcNAc(b1-4)GlcNAc
# Outline: as §1
# [12] = molecular target: Fuc(a1-3)[Gal(b1-4)]GlcNAc(b1-3)Gal(b1-3)[Fuc(a1-4)]GlcNAc
# Outline: as §1
# [13] = molecular target: Fuc(a1-3)[Gal(b1-4)]GlcNAc(b1-4)Gal(b1-4)[Fuc(a1-3)]GlcNAc(b1-4)Gal(b1-4)[Fuc(a1-3)]GlcNAc
# Outline: as §1
# [14] = molecular target: Fuc(a1-3)[GalNAc(b1-4)]GlcNAc
# Outline: as §1
# [15] = molecular target: Fuc(a1-3)[GalNAc(b1-4)]GlcNAc6S
# Outline: as §1
# [16] = molecular target: Fuc(a1-3)[GalNAc3S(b1-4)]GlcNAc
# Outline: as §1
# [17] = molecular target: Gal(a1-3)Gal(b1-3)[Fuc(a1-4)]GlcNAc(b1-2)Man(a1-3)[Gal(a1-3)Gal(b1-3)[Fuc(a1-4)]GlcNAc(b1-2)Man(a1-6)]Man(b1-4)GlcNAc(b1-4)GlcNAc
# Outline: as §1
# Gal(a1-4)GlcNAc = molecular target: Gal(a1-4)GlcNAc
# Outline: as §1
# Gal(b1-3)Gal = molecular target: Gal(b1-3)Gal
# Outline: as §1
# Gal(b1-3)Gal(b1-4)GlcNAc = molecular target: Gal(b1-3)Gal(b1-4)GlcNAc
# Outline: as §1
# Gal(b1-3)GalNAc = molecular target: Gal(b1-3)GalNAc
# Outline: as §1
# [18] = molecular target: Gal(b1-3)GlcNAc(b1-2)Man(a1-3)[Gal(b1-3)GlcNAc(b1-2)Man(a1-6)]Man(b1-4)GlcNAc(b1-4)GlcNAc
# Outline: as §1
# [19] = molecular target: Gal(b1-3)GlcNAc(b1-3)Gal(b1-4)[Fuc(a1-3)]GlcNAc(b1-6)[Gal(b1-3)GlcNAc(b1-3)]Gal(b1-4)Glc
# Outline: as §1
# [20] = molecular target: Gal(b1-4)GlcNAc(b1-2)Man(a1-3)[GlcNAc(b1-2)Man(a1-6)]Man(b1-4)GlcNAc(b1-4)GlcNAc
# Outline: as §1
# [21] = molecular target: Gal(b1-4)GlcNAc(b1-2)Man(a1-6)Man(b1-4)GlcNAc(b1-4)GlcNAc
# Outline: as §1
# [22] = molecular target: Gal(b1-4)GlcNAc(b1-2)[Gal(b1-4)GlcNAc(b1-6)]Man(a1-6)[Gal(b1-4)GlcNAc(b1-2)Man(a1-3)]Man(b1-4)GlcNAc(b1-4)GlcNAc
# Outline: as §1
# [23] = molecular target: Gal(b1-4)GlcNAc(b1-6)GalNAc
# Outline: as §1
# [24] = molecular target: Gal3S(b1-3)[Fuc(a1-4)]GlcNAc
# Outline: as §1
# Gal3S(b1-4)GlcNAc = molecular target: Gal3S(b1-4)GlcNAc
# Outline: as §1
binder,measurement,setting,value
B1,glycan array binding signal (z-score),[1],-0.097
same,glycan array binding signal (z-score),[2],-0.006
same,glycan array binding signal (z-score),[3],-0.148
same,glycan array binding signal (z-score),[4],-0.144
same,glycan array binding signal (z-score),Fuc(a1-2)Gal(b1-4)Glc,-0.127
same,glycan array binding signal (z-score),[5],-0.025
same,glycan array binding signal (z-score),[6],-0.142
same,glycan array binding signal (z-score),[7],-0.033
same,glycan array binding signal (z-score),[8],-0.131
same,glycan array binding signal (z-score),[9],-0.138
same,glycan array binding signal (z-score),[10],-0.161
same,glycan array binding signal (z-score),[11],0.237
same,glycan array binding signal (z-score),[12],1.7
same,glycan array binding signal (z-score),[13],1.68
same,glycan array binding signal (z-score),[14],8.48
same,glycan array binding signal (z-score),[15],13.6
same,glycan array binding signal (z-score),[16],7.46
same,glycan array binding signal (z-score),[17],-0.081
same,glycan array binding signal (z-score),Gal(a1-4)GlcNAc,-0.164
same,glycan array binding signal (z-score),Gal(b1-3)Gal,-0.15
same,glycan array binding signal (z-score),Gal(b1-3)Gal(b1-4)GlcNAc,-0.151
same,glycan array binding signal (z-score),Gal(b1-3)GalNAc,-0.163
same,glycan array binding signal (z-score),[18],-0.119
same,glycan array binding signal (z-score),[19],0.276
same,glycan array binding signal (z-score),[20],-0.106
same,glycan array binding signal (z-score),[21],-0.133
same,glycan array binding signal (z-score),[22],-0.131
same,glycan array binding signal (z-score),[23],-0.142
same,glycan array binding signal (z-score),[24],-0.116
same,glycan array binding signal (z-score),Gal3S(b1-4)GlcNAc,-0.123

# Reference: the supplement of paper PMC8728848
